# Source: PubChem
# Only some compounds are listed: those with a hit (about 4.7% of all), similar ones and a draw of the others.
# D1 PAM: human D1 dopamine receptor positive modulation. potentiation, % at 10 µM. HEK293 TREx D1 cells, calcium flux, dopamine EC20 potentiation. 360,000 compounds, 0.036% hits; in the data active means potentiation above about 30%; further: 0% is about no effect
# Target sequence (P21728 whole entry, looked up): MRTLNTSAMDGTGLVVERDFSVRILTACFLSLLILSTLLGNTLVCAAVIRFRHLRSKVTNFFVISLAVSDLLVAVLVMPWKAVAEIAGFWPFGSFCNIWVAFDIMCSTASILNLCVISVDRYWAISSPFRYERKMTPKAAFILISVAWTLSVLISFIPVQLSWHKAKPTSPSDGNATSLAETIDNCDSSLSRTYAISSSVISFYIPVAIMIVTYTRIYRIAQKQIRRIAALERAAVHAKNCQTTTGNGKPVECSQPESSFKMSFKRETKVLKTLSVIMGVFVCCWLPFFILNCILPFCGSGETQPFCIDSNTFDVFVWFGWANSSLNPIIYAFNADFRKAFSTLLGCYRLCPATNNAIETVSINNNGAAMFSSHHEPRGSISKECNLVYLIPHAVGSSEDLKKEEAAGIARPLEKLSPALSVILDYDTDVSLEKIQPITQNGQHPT
# TRHR ag: agonists of human TRH receptor. 360,000 compounds, 0.18% hits. activation, % at 2 µM. TRHR cells, calcium flux fluo-8, FDSS agonist mode; further: 0% is about no effect
#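 Fluo-8-loaded TRHR cells; 10 s baseline, compound added, kinetic Ca2+ fluorescence read 1/s, agonist mode.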
# D1 ag: activates the human D1 dopamine receptor; P21728; HEK293 T-REx D1 cells, calcium flux, agonist mode; activation, % at 2 µM; 360,000 compounds, 1% hits; further: 0% is about no effect
#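 Agonism was scored from calcium flux recorded over 180 s (1 read/s) after pintool compound addition, following a 10-cycle baseline. Cells were inducible force-coupled HEK293 TREx D1, plated overnight at 30 C and loaded with no-wash calcium dye.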
# D1 antagonist: blocks dopamine activation of the human D1 receptor | HEK293 TREx D1 cells, calcium flux, dopamine EC80; stronger effect = lower value | activity change, negative = inhibition, % at 10 µM | 360,000 compounds, 3.2% hits | AID 504652; in the data active means activity change below about -30%; further: on the % scale 0 is the no-effect control and ±100 the full control effect
#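 Cells carrying a force-coupled, tetracycline-inducible human D1 receptor report calcium flux. Each well gets a 10 s baseline, compound with 180 s monitoring, then an EC80 dopamine stimulus with a second 180 s kinetic read.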
# TRHR enhancer: TRH receptor (human) allosteric enhancement | P34981 | TRHR cells, fluo-8 calcium fluorescence, EC20 TRH enhancement | enhancement, % at 2 µM | 360,000 compounds, 0.66% hits | AID 493056; in the data active means enhancement above about 30%; further: 0% is about no effect
#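 TRHR-expressing cells loaded with fluo-8 calcium dye were read kinetically (ex 480/em 530) during compound addition, then stimulated with an EC20 of TRH (10 nM final). Enhancement of the Gq-mediated intracellular calcium response was scored.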
# * marks the source's active call; other numbers are inactive results; . = no result shown. Unless noted, no stated cut-off is given here; in the data, active means activation above about 30%; inactive means the rest.
SMILES,D1 PAM,TRHR ag,D1 ag,D1 antagonist,TRHR enhancer
COc1ccc(CC(=O)Oc2ccc(C)cc2Br)cc1OC,-4.1,0.2,12.4,-32.1*,-6.8
CSC1=NC2C(N1)N(C)C(=O)N2C (centres undefined),3.9,0.0,4.0,13.6,38.6*
CCOc1cc(/C=N\NC(=O)c2ccc(NC(=O)CC)cc2)ccc1OC(=O)c1ccccc1,-11.0,0.3,4.8,-57.3*,4.4
O=C1C(C=NCCCN2CCOCC2)=C(O)c2ccccc21,-8.1,0.1,1.6,-36.9*,0.7
CCn1cc(C(=O)O)c(=O)c2cc(F)c(N3CCN(C(=S)NC(=O)c4ccccc4Br)CC3)cc21,7.0,-1.9,3.0,-3.1,1.1
O=C(Nc1cc(-c2nc3ncccc3o2)ccc1Cl)c1ccc([N+](=O)[O-])o1,-2.2,-0.1,0.1,21.0,-2.4
O=C(/C=C/c1ccc(F)cc1)NC(=S)N1CCN(Cc2ccccc2)CC1,2.8,-0.1,-1.5,7.3,-3.1
Clc1cccc2c1CCN(Cc1nc(-c3cnccn3)no1)C2,-14.2,-0.2,-0.2,-90.1*,-16.9
COc1ccc(C(=O)NC(CO)c2nnc(SCc3ccc(Cl)c(Cl)c3)n2C)cc1 (centres undefined),-0.2,-0.4,-0.1,-33.7*,-4.1
O=C(NNC(=O)c1ccccc1O)c1ccc(Cl)c(S(=O)(=O)N2CCc3ccccc32)c1,0.6,0.3,9.3,-33.2*,-5.6
Cc1ccc([N+](=O)[O-])cc1S(=O)(=O)N1CCn2cccc2C1c1ccccc1 (centres undefined),4.4,0.4,5.6,.,-4.1
COc1ccccc1-c1cc(C(=O)NC(C)c2ccccc2)no1 (centres undefined),-14.9,0.8,9.9,-42.4*,-6.8
O=C(CNC(=O)Cc1ccccc1)NCC(=O)OCc1ccc(C(=O)c2ccccc2)cc1,0.8,-0.6,3.7,-62.9*,-4.6
CCOc1ccccc1N(CC)C(=O)c1cc2c(=O)n(CC)c3ccccc3c2s1,-4.5,-0.5,5.2,0.5,50.0*
CCc1ccc(NC(=S)NCc2ccccc2)cc1,-7.3,-0.6,6.4,-37.8*,-0.5
COc1cc2nc(/C=C/c3ccc(N(C)C)cc3)sc2cc1SC,35.0*,85.2*,553.9*,12.3,6.2
COC(=O)c1c(NC(=O)CN2C(=O)C(=O)N(C(C)C)C2=O)sc(C)c1C,-3.4,-0.1,-0.3,-37.1*,-1.9
CCCCCc1c(C)nc(Nc2ccc(F)cc2)[nH]c1=O,-6.7,5.2,20.6,-29.3,-8.3
C/C(=N\NC(=O)c1ccncc1)c1cc2ccccc2oc1=O,2.5,0.3,4.2,-34.2*,-0.9
COc1ccc(S(=O)(=O)N(CC(=O)N2CCCC2)Cc2ccccc2)cc1,-2.7,-0.3,0.8,4.2,-4.5
CCOC(=O)c1ccc(COC(=O)CNC(=O)CNC(=O)Cc2ccccc2)cc1,-1.3,-1.3,2.9,6.1,2.2
O=C(CC(c1ccccc1)c1ccccc1O)NCCN1CCOCC1 (centres undefined),-0.2,0.1,0.3,-53.3*,5.2
Cn1c(=O)c2c(ncn2CC(=O)Nc2cccc(Cl)c2Cl)n(C)c1=O,-0.4,0.0,5.0,0.3,7.0
O=C(O)c1ccc(Cl)c(NC(=O)C2CCCN2S(=O)(=O)c2cccc3nsnc23)c1 (centres undefined),-2.1,0.2,-0.2,-40.3*,-6.6
C=CCN(C)CC/C=C1\c2ccccc2CSc2ccccc21,-9.2,2.4,-0.1,-7.4,-7.1
SMILES,D1 PAM,TRHR ag,D1 ag,D1 antagonist,TRHR enhancer
Cc1ccc(-c2nnc(Nc3ccc(C(N)=O)cc3)c3ccccc23)cc1S(N)(=O)=O,1.6,1.3,3.8,6.0,-7.3
C=CCn1c(SCC(=O)NC2CC2)nnc1-c1ccccn1,-3.7,0.3,3.7,7.6,-3.3
COc1ccc(Nc2nc3c(S(=O)(=O)c4ccccc4)nnn3c3ccc(Cl)cc23)c(OC)c1,1.2,0.0,0.9,3.1,-2.6
CCOC(=O)C1=C(C)NC2=C(C(=O)c3ccccc32)C1c1ccc([N+](=O)[O-])o1 (centres undefined),-9.8,-1.3,0.7,-72.6*,2.4
CCN(CC)CCCNC(=O)Cn1cc2c(n1)CCC(C)C2 (centres undefined),-3.6,-0.3,1.3,-41.0*,-1.1
Cc1cc(C(F)(F)F)n2ncc(C(=O)O)c2n1,.,1.2,4.4,-31.0*,4.5
O=C1c2cccnc2Nc2ccccc2N1CCCF,-3.4,-0.3,-0.3,-32.8*,-2.3
COc1ccc(CNC(=O)c2cccnc2Sc2ccc(Cl)cc2)cc1,0.8,-0.4,3.3,2.9,0.4
CCOc1ccc(CNC(=O)CCn2c(=O)c3cccn3c3cccnc32)cc1,0.5,-1.5,0.0,-2.5,13.7
COc1cccc(CNC(=O)c2cnc(N3CCCC3)nc2C)c1,-0.7,0.4,3.1,-4.7,2.6
CCn1c(=O)c2sccc2n2c(CCC(=O)NCc3ccc(Cl)cc3)nnc12,-0.8,-0.8,0.0,-5.6,4.3
Cc1cc(/C=c2\sc3nc4ccccc4n3c2=O)c(C)n1-c1ccc(C(=O)O)cc1,-1.4,0.9,1.9,-6.5,-2.5
Nc1cccc(-c2cn3cccnc3n2)c1,4.9,-0.4,4.3,-30.1*,-3.9
COc1cccc(-n2cc(C(=O)NCCc3ccc(C)cc3)c3ccccc3c2=O)c1,3.7,-0.1,0.0,-48.4*,-3.3
Cc1ccc(NC(=O)C2CCCN2S(=O)(=O)c2ccc3nc(-c4ccccc4)[nH]c3c2)cc1F (centres undefined),-6.5,-0.1,12.8,-16.1,-4.9
Cc1ccc(S(=O)(=O)N2CCN(C(=O)c3cc(C4CC4)nc4c3cnn4C(C)C)CC2)cc1,-0.8,-0.1,2.8,-2.0,5.3
O=C(Nc1cc(F)ccc1F)N1CCC(CN2CCCC2)CC1,2.5,0.0,-1.7,4.2,8.0
C=CCn1c(SCC(=O)NC2CCCCC2)nnc1-c1ccccn1,-7.0,-0.2,3.1,-31.8*,-0.4
O=C(N=C1SCC(=O)N1c1ccccc1)c1ccco1,5.0,0.2,2.0,1.5,-3.2
CN1CCN(CC(O)(c2ccc(Cl)cc2)c2ccc(Cl)cc2)CC1,-7.9,2.4,24.3,-30.0*,-1.0
CSc1cccc(CN2CCC(CCC(=O)NC3CC3)CC2)c1,-4.2,0.3,2.9,-49.5*,-1.3
Cn1c(=O)c(NC2CCCCC2)c2c3c(cccc31)C(=O)c1ccccc1-2,-3.8,218.9*,454.8*,-68.0*,4.6
N=c1c2c(n(Cc3ccc(Cl)cc3)c3c1CCC3)CCC2,-6.2,0.6,1.5,-0.5,11.7
CCOc1ccc(/C(C)=N/NC(=O)c2nnn(-c3nonc3N)c2-c2cccs2)cc1,40.8*,3.2,114.6*,107.2,12.5
